Only some compounds are listed: those with a hit (about 1.1% of all), similar ones and a draw of the others.
PI4K2A inh: qHTS for small molecular inhibitors of PI4K2A. Phosphatidylinositol 4-kinase type 2-alpha (Homo sapiens), Q9BTU6. purified PI4K2A, ADP-Glo luminescence, 1 h; stronger effect = lower value. activity change, negative = inhibition, % at 76.9 µM. actives 0.13% (n = 420,000). AID 1346378, 2018; in the data active = activity change below about -50%; inconclusive = mostly about -30% to -49%;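 note: -100% = wells without enzyme as full effect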
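ADP-Glo luminescence measured ADP generated by PI4K2A enzyme (4 ug/mL before mixing) with 1.2 mM PI substrate (pre-mix) and 300 microM ATP (pre-mix). Tris pH7.5 buffer with MgCl2, Triton X-100; 1 h reaction at ambient temperature.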
GALK inhibitor: qHTS Assay for Inhibitors of Human Galactokinase (GALK). actives 0.007% (n = 270,000). Purified GALK, Kinase-Glo residual ATP luminescence. Potency, µM (highest dose often 57.5 µM), for inactives: at the top dose activity change, negative = inhibition, actives largely listed as inhibitors. P51570; note: potency is the fitted concentration of half-maximal effect
Target sequence (P51570 whole entry, looked up): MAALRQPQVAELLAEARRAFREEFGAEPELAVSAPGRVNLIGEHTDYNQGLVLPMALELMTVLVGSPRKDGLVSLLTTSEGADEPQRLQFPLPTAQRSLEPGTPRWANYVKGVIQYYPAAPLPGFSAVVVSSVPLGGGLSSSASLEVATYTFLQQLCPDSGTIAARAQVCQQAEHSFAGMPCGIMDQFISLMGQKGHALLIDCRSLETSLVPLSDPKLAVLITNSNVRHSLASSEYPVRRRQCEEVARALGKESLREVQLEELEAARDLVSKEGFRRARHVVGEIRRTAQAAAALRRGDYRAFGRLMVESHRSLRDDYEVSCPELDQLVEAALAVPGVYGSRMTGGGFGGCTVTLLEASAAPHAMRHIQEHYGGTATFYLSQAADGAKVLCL
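Compounds were pin-transferred into ATP buffer (35 uM final), then GALK plus galactose (5 nM, 100 uM final) was added. After 1 h at room temperature, Kinase-Glo Plus was added and luminescence read after 10 min.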
rTrxR1 inhibitor: qHTS Assay for Inhibitors of Mammalian Selenoprotein Thioredoxin Reductase 1 (TrxR1): qHTS; Thioredoxin reductase 1, cytoplasmic (Rattus norvegicus), O89049; recombinant rTrxR1, NADPH fluorescence consumption, selenite substrate; Potency, µM (top dose mostly 114 µM), for inactives: at the highest dose activity change, negative = inhibition, actives largely listed as inhibitors; actives 1% (n = 390,000); AID 588453, 2011; note: potency is the fitted concentration of half-maximal effect; nearly all actives have a fitted effect of over 65% in size
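Rat TrxR1 (90 nM in the dispensed reagent) was pre-reduced with 400 uM NADPH for 5 min at room temperature, then incubated with compound for 15 min. After 400 uM selenite was added, NADPH fluorescence (Ex 340/Em 450 nm) was followed for 8 min.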
TrxR1 substrate: qHTS Assay for Substrates of Mammalian Selenoprotein Thioredoxin Reductase 1 (TrxR1): qHTS | Potency, µM (highest dose often 114 µM), for inactives: at the highest dose activity change, negative = substrate turnover | AID 588456, 2011 | actives 0.01% (n = 390,000) | Thioredoxin reductase 1, cytoplasmic (Rattus norvegicus), O89049 | purified TrxR1 substrate turnover, NADPH consumption readout; note: potency is the fitted concentration of half-maximal effect; nearly all actives have a fitted effect of over 50% in size
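Rat TrxR1, dispensed at 90 nM, was prereduced with 400 uM NADPH (final) for 5 min at ~22 deg C, then incubated with compound 15 min before 400 uM selenite. A first-read NADPH fluorescence drop versus no-compound background flagged substrates.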
The depositor's hits bear a star; ! = not confirmed by another sample; [ ] = remark or other dose. Unless noted, calls come from the whole dose curve; as a rule, active = well fitted curve in the direction sought with a large enough effect; inconclusive = small, poorly fitted or top-dose-only effect, or another doubt; inactive = no such curve, though single readings can be large; an effect the other way counts as inactive or inconclusive. Unless noted, % is set by controls: 0 for no effect and ±100 for the full control effect.

How did Nc1ccc(C(=O)N2CC3CC(CN(Cc4ccccc4)C3)C2)cc1 do in these assays?
PI4K2A inh: 1

What do the screens show for `O=Cc1ccc2[nH]ccc2c1`?
rTrxR1 inhibitor: 20%; TrxR1 substrate: 3%

How did CC(=O)OCC1=C(C(=O)OC(C)(C)C)N2C(=O)[C@@H](NC(=O)Cc3ccccc3)[C@H]2SC1 do in these assays?
PI4K2A inh: -5; rTrxR1 inhibitor: 6.3µM*; TrxR1 substrate: 3%

What do the screens show for `CCOC(=O)C1=NNC2(CC(=O)N(c3cc(C)cc(C)c3)C2=O)C1` (stereo not given)?
PI4K2A inh: -9; GALK inhibitor: 5%; rTrxR1 inhibitor: 11%; TrxR1 substrate: -2%

Results for CCN1CCCn2c1nc1c2c(=O)n(C)c(=O)n1C ?
PI4K2A inh: -6; GALK inhibitor: -1%; rTrxR1 inhibitor: 79µM*; TrxR1 substrate: 18%

How did CCOC(=O)c1cnc(-c2ccccc2)nc1C(F)(F)F do in these assays?
PI4K2A inh: -2; GALK inhibitor: 0%; rTrxR1 inhibitor: 13%[57.1 µM]; TrxR1 substrate: 2%[57.1 µM]

How did CC(C)c1[nH]nc2c1C(Cc1ccccc1)C(C#N)=C(N)O2 (stereo not given) do in these assays?
PI4K2A inh: -4; GALK inhibitor: 3%; rTrxR1 inhibitor: 18µM*; TrxR1 substrate: 9%

What do the screens show for `O=C(c1cc(COc2ccc(F)cc2F)on1)N1CCN(C(=O)c2ccco2)CC1`?
PI4K2A inh: -6; GALK inhibitor: 0%; rTrxR1 inhibitor: 50µM*; TrxR1 substrate: 2%

Results for Cc1ncc([N+](=O)[O-])n1C ?
PI4K2A inh: 1

Results for O=C(O)CSc1ccc(NC(=O)Nc2ccccc2F)cc1 ?
PI4K2A inh: -54*; GALK inhibitor: 14%; rTrxR1 inhibitor: 24%; TrxR1 substrate: 1%

How did CC(=O)CC1OC(=O)C(Br)=C1NCc1ccccc1 (stereo not given) do in these assays?
PI4K2A inh: 3; GALK inhibitor: -2%; rTrxR1 inhibitor: 14µM*; TrxR1 substrate: 3%

How did CCCCCCCC/C=C\CCCCCCCC(=O)NCCc1ccc(O)c(O)c1 do in these assays?
PI4K2A inh: 0; rTrxR1 inhibitor: 27µM*!; TrxR1 substrate: inconclusive

How did Cc1nc2nc(SCC(=O)NCCc3ccccc3)nn2c(C)c1Cc1c(F)cccc1Cl do in these assays?
PI4K2A inh: -3; rTrxR1 inhibitor: 24%; TrxR1 substrate: 12%

What do the screens show for `O=C(/C=C/c1ccco1)N1CCN(c2ncccn2)CC1`?
PI4K2A inh: -1; GALK inhibitor: 1%; rTrxR1 inhibitor: 40µM*; TrxR1 substrate: -9%

How did Cc1ccc(NC(=O)C2=C(c3ccccc3)S(=O)(=O)CCS2(=O)=O)cc1 do in these assays?
PI4K2A inh: inconclusive; GALK inhibitor: 10%; rTrxR1 inhibitor: 0.32µM*; TrxR1 substrate: 1%

Results for CCOc1cccc(C(=O)NC(=S)Nc2cccc(C)c2)c1 ?
PI4K2A inh: -4; GALK inhibitor: 0%; rTrxR1 inhibitor: 5µM*; TrxR1 substrate: -6%

Results for COc1ccc(NC(=O)c2c(NC(=O)C(F)(F)F)sc3c2CCCCC3)cc1 ?
PI4K2A inh: 2; rTrxR1 inhibitor: 8%; TrxR1 substrate: -4%

Results for Cc1noc(C)c1COc1ccccc1C(=O)NCc1ccco1 ?
PI4K2A inh: 1; rTrxR1 inhibitor: 7%; TrxR1 substrate: -2%

Results for Brc1c(-c2ccccc2)nc2n1Cc1ccccc1-2 ?
PI4K2A inh: -1; GALK inhibitor: 0%; rTrxR1 inhibitor: 10%[57.1 µM]; TrxR1 substrate: 8%[57.1 µM]

What do the screens show for `O=C(CSc1nnc(-c2ccco2)c(-c2ccco2)n1)c1ccccc1`?
PI4K2A inh: -17; GALK inhibitor: -2%; rTrxR1 inhibitor: 13µM*; TrxR1 substrate: -11%

Results for Cc1nn(C(C)C(=O)NCCCN2CCCCC2C)c(=O)c2c1sc1ccccc12 (stereo not given) ?
PI4K2A inh: -4; GALK inhibitor: 0%; rTrxR1 inhibitor: 15%; TrxR1 substrate: 5%

How did CCc1nnc(NS(=O)(=O)c2ccc(NC(=S)NC(=O)c3ccccc3)cc2)s1 do in these assays?
PI4K2A inh: 0; GALK inhibitor: 0%; rTrxR1 inhibitor: 28µM*; TrxR1 substrate: -16%
